Values joined by “and” are separate entries in the source; they are usually repeats but may differ in a detail not shown here. Identical values can stand only once. About 2,600 (16%) of roughly 16,000 compounds were called active. About 20% were inconclusive and are not listed. The call rests on the fitted dose curve; in most records, active means well fitted curve in the direction sought with a large enough effect; inconclusive means small, poorly fitted or top-dose-only effect, or effect the other way; inactive means no such curve, though single readings can be large or run the other way. These entries were drawn from the full list. Some structures have more than one record in an assay (separate samples or runs), and their calls can disagree.
On the % scale 0 is the no-effect control and ±100 the full control effect.

Chain of Cytochrome P450 2D6 (Homo sapiens) (P10635 whole entry, looked up): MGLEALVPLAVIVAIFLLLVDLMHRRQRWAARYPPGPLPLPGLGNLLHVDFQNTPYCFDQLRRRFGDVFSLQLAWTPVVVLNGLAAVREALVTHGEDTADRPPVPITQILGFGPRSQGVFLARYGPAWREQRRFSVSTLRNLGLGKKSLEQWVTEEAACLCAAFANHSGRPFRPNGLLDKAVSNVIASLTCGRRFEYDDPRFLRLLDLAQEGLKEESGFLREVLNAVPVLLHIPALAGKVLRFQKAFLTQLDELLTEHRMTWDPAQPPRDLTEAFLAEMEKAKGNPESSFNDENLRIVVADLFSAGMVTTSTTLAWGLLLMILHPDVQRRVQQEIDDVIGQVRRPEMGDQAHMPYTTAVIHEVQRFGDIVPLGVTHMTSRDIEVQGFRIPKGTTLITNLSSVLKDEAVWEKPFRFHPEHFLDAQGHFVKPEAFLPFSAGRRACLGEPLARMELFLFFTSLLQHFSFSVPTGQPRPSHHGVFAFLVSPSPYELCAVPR

This experiment concerns the target Cytochrome P450 2D6 (Homo sapiens) (UniProt P10635). Put plainly: Cytochrome panel assay with activity outcomes. Particulars: recombinant CYP, pro-luciferin dealkylation, luminescence, p450-cyp2d6; series mostly up to 57.1 µM; activity, negative = inhibition: at the top concentration.
As to `CC(C)(C)c1ccc(-c2c(C#N)c(N)nc3c2CCCC3)s1`, the “activity, negative = inhibition” value is -10.7% (inactive).

On to `COCCn1nc2cc(C(=O)NCC34CC5CC(CC(C5)C3)C4)ccc2c1OC`, for which the “activity, negative = inhibition” value was -16.5% (inactive).

With `O=C(c1cn(-c2ccccc2)nc1-c1cccs1)N1CCOCC1`, the “activity, negative = inhibition” value was -11.1% (inactive).

With `C[C@@H](C(=O)Nc1ccc2ccccc2c1)[C@@H]1C[C@@]1(C)[C@@H](N)c1ccccc1`, the AC50 is 12.6 µM (active).

Consider `CC(C)Cn1c(=O)n(C)c(=O)c2[nH]cnc21`, for which the “activity, negative = inhibition” value is -4.45% (inactive).

Consider `Nc1[nH]c(=S)[nH]c(=O)c1N=Nc1c(Br)cc(S(N)(=O)=O)cc1Br`, for which the “activity, negative = inhibition” value is 7.23% [at 11.4 µM] (inactive).

With `S=C1N(c2ccccc2)C(c2ccc(Cl)cc2)N2CCCN12` (centres undefined), the “activity, negative = inhibition” value was -9.66% (inactive).

Regarding `NC(N)=NNC(=O)C(=O)O`, the “activity, negative = inhibition” value was 7.44% [at 11.4 µM] (inactive).

In the case of `CCN1CCCC1Cn1cnc2c([nH]c3ccc(C)cc32)c1=O` (centres undefined), the AC50 is 4.47 µM (active).

With `CC1(C)CC(=O)C2=C(C1)N(Cc1cccnc1)C(=O)C2(NC(=O)c1cccnc1)C(F)(F)F` (centres undefined), the “activity, negative = inhibition” value is 12.6% (inactive).

As for `O=C(O)CCC(O)=C1S(=O)(=O)OCCOS1(=O)=O`, the activity, negative = inhibition was -8.4% [at 11.4 µM] (inactive).

As to `O=C(NCC1CCCO1)C(c1cccnc1)N(C(=O)Cc1cccs1)c1cccnc1` (centres undefined), the “activity, negative = inhibition” value was 11.9% (inactive).

As to `CCOc1ccccc1NC(=O)CN1CCC(NC(=O)c2ccccc2)CC1`, the AC50 is 15.8 µM (active).

As for `C/C(CCN1CCCc2nc(C)c(C)cc21)=N\OC[C@@H](C)[C@H](OCc1ccccc1)C(C)C`, the “activity, negative = inhibition” value is 0.76% [at 11.4 µM] (inactive).

Take `CCOc1cc(NC(=S)NCC2CCCO2)c(OCC)cc1NC(=O)c1ccccc1C` (centres undefined): the “activity, negative = inhibition” value is -28.8% (inactive).

As for `CCCSc1nc(C)cc(C)c1C(N)=O`, the “activity, negative = inhibition” value is 0.375% (inactive).

In the case of `COCCn1c(=O)c(-c2cn(C)c3ccccc23)nc2cncnc21`, the “activity, negative = inhibition” value was -5.12% (inactive).

Regarding `C[C@@H](NC(=O)/C(C#N)=C/c1ccc(O)c(O)c1)c1ccccc1`, the “activity, negative = inhibition” value was -7.05% (inactive).

As for `Cc1noc(C)c1-c1cc(NCc2cccnc2)ncn1`, the “activity, negative = inhibition” value is 8.5% (inactive).

As for `NCC[C@H]1CCC[C@H](CCN)N1`, the “activity, negative = inhibition” value is -7.7% (inactive).

As for `CNc1ncncc1-c1ccc(C(=O)N(C)C)cc1`, the “activity, negative = inhibition” value was -12.6% (inactive).

On to `COc1ccc(-n2c(-c3ccccc3)nc(=S)c3c2CCCC3)cc1`, for which the “activity, negative = inhibition” value is -26.4% (inactive).

As to `O=c1nc(N2CCCCCC2)nc(N2CCCCCC2)[nH]1`, the “activity, negative = inhibition” value was -8.94% (inactive).

In the case of `COc1ccc2c(c1OC)C(=O)OC2Nc1ncccc1C` (centres undefined), the “activity, negative = inhibition” value was -10.4% (inactive).

Regarding `CC[C@@]12CCCN3CCc4c(n(c5ccccc45)C(=O)C1)[C@H]32`, the concentration at half-maximal activity (AC50) was 20 nM (active) and 251 nM (active).

With `Cc1ccc(C2C(=O)N(C3CCCC3)CC(=O)N2CC2COc3ccccc3O2)cc1` (centres undefined), the “activity, negative = inhibition” value is -17.2% (inactive).

For the molecule `Cn1c(=O)c(-c2ccc(F)cc2)nc2cncnc21`, the “activity, negative = inhibition” value is -4.46% (inactive).

With `CCc1ccc2c(c1)c(N=NC1=NC(=O)CS1)c(O)n2CC`, the “activity, negative = inhibition” value is 1.76% (inactive).

Take `COc1cccc(-c2cncnc2NCc2ccccc2OC)c1`: the AC50 was 7.94 µM (active).

On to `COc1ccc2c(c1)c(CC(=O)O)c(C)n2Cc1ccc(Cl)cc1`, for which the “activity, negative = inhibition” value was -6.32% (inactive).

Regarding `OCCSCc1cc(Cl)cc(Cl)c1O`, the activity, negative = inhibition is -5.19% [at 11.4 µM] (inactive).

Consider `CC(C)(C)c1ccc(OCC(=O)NNC(=O)CCc2ccccc2)cc1`, for which the “activity, negative = inhibition” value was -16.1% (inactive).

With `COCCNc1cc(-c2c(C)noc2C)ncn1`, the “activity, negative = inhibition” value was 7.09% (inactive).

Take `CN(Cc1ccco1)c1cc(-c2cccc(C#N)c2)ncn1`: the “activity, negative = inhibition” value is -4.8% (inactive).

For the molecule `CN(C)C(=O)c1ccc(-c2cncnc2NC2CCNCC2)cc1`, the “activity, negative = inhibition” value is -15.4% (inactive).

Consider `COc1cc(/C=C/C(=O)Nc2ccccc2C(F)(F)F)cc(OC)c1OC`, for which the “activity, negative = inhibition” value was 4.2% (inactive).

In the case of `O=C(Nc1ccc2nc(SCc3ccc(Cl)cc3)sc2c1)c1ccccc1C(=O)N1CCOCC1`, the “activity, negative = inhibition” value is -22.4% (inactive).

Turning to `CCCCNC(=S)NNC(=O)CCn1nc(C)c(Br)c1C`, the “activity, negative = inhibition” value is -1.01% (inactive).

With `CN(C)C(=O)c1ccc(-c2nccc(Nc3ccc(F)cc3)n2)cc1`, the “activity, negative = inhibition” value is -8.36% (inactive).

For `CS(=O)(=O)N1CCN(c2ccc(C(=O)NC3C4CC5CC(C4)CC3C5)cc2[N+](=O)[O-])CC1` (centres undefined), the “activity, negative = inhibition” value was -10% (inactive).

Turning to `COc1ccc(C(=O)N2CCC3(CCCN(C(=O)Nc4cccc(F)c4)C3)CC2)cc1`, the “activity, negative = inhibition” value is -16.4% (inactive).

For `c1ccc(-c2nc3ccccc3o2)nc1`, the “activity, negative = inhibition” value is -8.6% (inactive).

Regarding `Cc1ccc(CS(=O)(=O)Cc2ccc(C(=O)NCC3CCCO3)o2)cc1` (centres undefined), the “activity, negative = inhibition” value is -6.61% (inactive).

As for `CO[C@H]1COC(=O)C/C=C\[C@H](C)COC(=O)[C@@H](OCc2ccccc2)/C=C\[C@@H]1C`, the “activity, negative = inhibition” value is -13.9% [at 11.4 µM] (inactive).

In the case of `CCCCN(C)Cc1c(C)[nH]c2ccc(Cl)cc2c1=O`, the AC50 was 3.16 µM (active).

Regarding `COc1ccc2c(c1)c(CC(=O)N1CCOCC1)c(C)n2C(=O)c1ccc(Cl)cc1`, the “activity, negative = inhibition” value is 0.728% (inactive).

As for `O[C@H](CN1CCN(c2cccc(Cl)c2)CC1)C(c1ccccc1)c1ccccc1`, the AC50 was 12.6 µM (active) and inactive.

On to `CCCCNc1c(C(=O)OCC)c(C)nc2c1cnn2CC`, for which the AC50 result is “inactive and 200 nM (active)”.

As for `COc1ccc(Oc2ncc3nc(CCc4ccccc4)c(=O)n(CCC#N)c3n2)cc1`, the “activity, negative = inhibition” value was -6.14% (inactive).

As for `COc1ccc(-n2c(C)n[nH]c2=O)cc1OC`, the “activity, negative = inhibition” value is 6.47% (inactive).

Take `Cc1cnn(-c2cc(N/N=C/c3ccccc3F)ncn2)c1`: the “activity, negative = inhibition” value was 2.65% (inactive).

On to `CCc1c(C)sc(NC(=O)OC)c1C(N)=O`, for which the “activity, negative = inhibition” value is -1.65% (inactive).

For `CCC1C(=O)N=C(SCC(=O)Nc2ccc(C(=O)OC)cc2)NC1=O` (centres undefined), the “activity, negative = inhibition” value was 22.4% (inactive).

As to `COc1cccc(-c2nccc(NCc3ccccc3)n2)c1`, the half-maximal activity concentration (AC50) is 1 µM (active).

The AC50 is the concentration at which the activity in the assay is half-maximal.

The record behind these values is PubChem BioAssay AID1851 (National Center for Advancing Translational Sciences (NCATS), 2009).
